For five molecules, composite z-score, composite Z-score and z-score results are on record in PubChem BioAssay.

Calls of active or inactive are those of the source.

The target in one assay is Albumin (Bos taurus) (UniProt P02769). The assay can be described thus: compounds binding labelled BSA control protein – biochemical, small-molecule microarray, Alexa647 label, 635/667 nm fluorescence, artefact control for SMM control protein annotation, profiling panel (AID 1118).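 Note: score merges 667 nm emission intensity and signal-to-noise per printed compound spot.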 The conditions noted are these: BSA-A647 binding, fluorescence 635 nm, higher = more signal.
Chain of Albumin (Bos taurus) (P02769 whole entry, looked up): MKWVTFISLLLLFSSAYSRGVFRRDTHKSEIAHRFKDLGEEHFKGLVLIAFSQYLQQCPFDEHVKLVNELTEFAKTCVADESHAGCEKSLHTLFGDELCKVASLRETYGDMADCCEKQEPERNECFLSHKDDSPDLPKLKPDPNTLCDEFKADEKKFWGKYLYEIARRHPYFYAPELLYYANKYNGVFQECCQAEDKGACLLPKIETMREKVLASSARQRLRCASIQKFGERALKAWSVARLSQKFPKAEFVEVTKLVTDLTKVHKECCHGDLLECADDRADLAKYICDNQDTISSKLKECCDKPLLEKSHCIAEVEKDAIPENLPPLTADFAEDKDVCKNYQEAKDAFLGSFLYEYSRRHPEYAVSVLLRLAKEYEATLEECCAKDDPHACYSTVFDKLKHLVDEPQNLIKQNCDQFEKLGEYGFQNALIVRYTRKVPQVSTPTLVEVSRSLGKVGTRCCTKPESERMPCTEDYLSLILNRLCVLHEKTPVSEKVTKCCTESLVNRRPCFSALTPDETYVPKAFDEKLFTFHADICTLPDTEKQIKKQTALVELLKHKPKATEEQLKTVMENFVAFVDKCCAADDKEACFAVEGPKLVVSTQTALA

Assay [1] can be described thus: probe aXIP binding to arrayed compounds – biochemical, NeuroSMM set, 635/667 nm fluorescence, primary screen (AID 1119).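 Note: probe is the protein aXip251-270 applied at 1 µg/mL to compound-printed slides; binding of probe to printed compounds measured as 667 nm fluorescence plus signal to noise.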 The conditions noted are these: small-molecule microarray, higher = more signal, called active from +8 up or from −8 down.
Assay [2] in a line: probe aNOTCH3 binding on compound microarray – biochemical, small-molecule microarray, 635/667 nm fluorescence, primary screen (AID 1120).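 Note: probe is a biotin-tagged antibody raised against NOTCH3 rather than NOTCH3 protein; score merges spot fluorescence near 667 nm with spot signal to noise.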 The conditions noted are these: higher = more signal.
The nature of assay [3]: probe aNOTCH2 binding on compound microarray – biochemical, small-molecule microarray, 635/667 nm fluorescence, primary screen (AID 1121).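 Note: score merges feature fluorescence read at 667 nm with its signal to noise.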 The conditions noted are these: higher = more signal.
Assay [4] has as its target Carbonic anhydrase 2 (Homo sapiens) (UniProt P00918). The assay can be described thus: compounds binding carbonic anhydrase 2 – biochemical, small-molecule microarray, Alexa647-labelled CAII, profiling panel (AID 1122). The conditions noted are these: CAII-A647 binding fluorescence, higher = more signal.
The nature of assay [5]: COS7 lysate on small-molecule microarray, probe aHis, 635 nm (AID 1123).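 Note: z-score combines 667nm fluorescence intensity with signal-to-noise per printed compound spot.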 The conditions noted are these: COS7 cell lysate, fluorescence, higher = more signal.
Assay [6] can be described thus: probe aLAP1 signal on lysate-treated microarray – cell lysate, small-molecule microarray, COS7 lysate, primary screen (AID 1124).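 Note: lysate comes from COS7 cells expressing LAP1 and is applied at 0.3 µg/mL; score merges spot fluorescence near 667 nm with signal-to-noise over triplicate slides.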 The conditions noted are these: probe aLAP1, fluorescence, higher = more signal.
A further assay has as its system Sam68 (KHDRBS1). Description: compounds binding KHDRBS1 protein – biochemical, small-molecule microarray, 635 nm fluorescence, primary screen (AID 1125).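 Note: score merges 667 nm channel intensity with signal to noise over triplicate slides.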 The conditions noted are these: higher = more signal.
The subject of assay [7] is Chordin-like protein 2 (CHRDL2). The assay can be described thus: compounds binding chordin-like 2 – biochemical, small-molecule microarray, 635 nm fluorescence, primary screen (AID 1126).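 Note: printed compound slides probed with Chrdl2 protein at 4 µg/mL for 1 h at 4 C; score merges 667 nm emission intensity with signal to noise over three replicate slides.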 The conditions noted are these: fluorescence 635 nm, higher = more signal.
In assay [8] the target is Concanavalin-A (Canavalia ensiformis) (UniProt P02866). The assay can be described thus: compounds binding concanavalin A lectin – biochemical, small-molecule microarray, Alexa647 label, 635 nm, artefact control for SMM control protein annotation, primary screen (AID 1127).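 Note: z combines 667 nm emission intensity with signal-to-noise across three replicate slides.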 The conditions noted are these: ConA-A647 binding fluorescence, higher = more signal.
Chain of Concanavalin-A (Canavalia ensiformis) (P02866 whole entry, looked up): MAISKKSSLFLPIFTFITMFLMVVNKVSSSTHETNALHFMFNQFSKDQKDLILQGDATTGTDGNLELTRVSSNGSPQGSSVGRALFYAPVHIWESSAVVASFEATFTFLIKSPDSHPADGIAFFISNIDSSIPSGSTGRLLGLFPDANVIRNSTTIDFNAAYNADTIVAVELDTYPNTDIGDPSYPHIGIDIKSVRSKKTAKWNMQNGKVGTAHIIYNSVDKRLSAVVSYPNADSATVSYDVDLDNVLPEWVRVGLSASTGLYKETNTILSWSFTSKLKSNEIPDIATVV
Assay [9] is described as follows: compounds binding Alexa647 anti-His antibody – biochemical, small-molecule microarray, 635 nm fluorescence, artefact control for SMM control protein annotation, primary screen (AID 1128).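 Note: score merges feature fluorescence with signal-to-noise for each printed compound spot.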 The conditions noted are these: higher = more signal.
Assay [10] relates to Human papillomavirus type 1a E7 protein (residues 1-88). The assay can be described thus: HPV1a E7 small-molecule binders, primary screen, biochemical, small-molecule microarray, residues 1-88, 635 nm (AID 1129). The conditions noted are these: small-molecule microarray binding, fluorescence 635 nm; higher = more signal.
In assay [11] the target is Focal adhesion kinase 1 (Homo sapiens) (UniProt Q05397). Description: PTK2 protein binding on printed compound slides – biochemical, small-molecule microarray, 635/667 nm fluorescence, BSA, DTT, primary screen (AID 1130).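 Note: composite of spot emission at 667 nm and signal to noise over triplicate slides.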 The conditions noted are these: 635 nm fluorescence, higher = more signal.
Chain of Focal adhesion kinase 1 (Homo sapiens) (Q05397 whole entry, looked up): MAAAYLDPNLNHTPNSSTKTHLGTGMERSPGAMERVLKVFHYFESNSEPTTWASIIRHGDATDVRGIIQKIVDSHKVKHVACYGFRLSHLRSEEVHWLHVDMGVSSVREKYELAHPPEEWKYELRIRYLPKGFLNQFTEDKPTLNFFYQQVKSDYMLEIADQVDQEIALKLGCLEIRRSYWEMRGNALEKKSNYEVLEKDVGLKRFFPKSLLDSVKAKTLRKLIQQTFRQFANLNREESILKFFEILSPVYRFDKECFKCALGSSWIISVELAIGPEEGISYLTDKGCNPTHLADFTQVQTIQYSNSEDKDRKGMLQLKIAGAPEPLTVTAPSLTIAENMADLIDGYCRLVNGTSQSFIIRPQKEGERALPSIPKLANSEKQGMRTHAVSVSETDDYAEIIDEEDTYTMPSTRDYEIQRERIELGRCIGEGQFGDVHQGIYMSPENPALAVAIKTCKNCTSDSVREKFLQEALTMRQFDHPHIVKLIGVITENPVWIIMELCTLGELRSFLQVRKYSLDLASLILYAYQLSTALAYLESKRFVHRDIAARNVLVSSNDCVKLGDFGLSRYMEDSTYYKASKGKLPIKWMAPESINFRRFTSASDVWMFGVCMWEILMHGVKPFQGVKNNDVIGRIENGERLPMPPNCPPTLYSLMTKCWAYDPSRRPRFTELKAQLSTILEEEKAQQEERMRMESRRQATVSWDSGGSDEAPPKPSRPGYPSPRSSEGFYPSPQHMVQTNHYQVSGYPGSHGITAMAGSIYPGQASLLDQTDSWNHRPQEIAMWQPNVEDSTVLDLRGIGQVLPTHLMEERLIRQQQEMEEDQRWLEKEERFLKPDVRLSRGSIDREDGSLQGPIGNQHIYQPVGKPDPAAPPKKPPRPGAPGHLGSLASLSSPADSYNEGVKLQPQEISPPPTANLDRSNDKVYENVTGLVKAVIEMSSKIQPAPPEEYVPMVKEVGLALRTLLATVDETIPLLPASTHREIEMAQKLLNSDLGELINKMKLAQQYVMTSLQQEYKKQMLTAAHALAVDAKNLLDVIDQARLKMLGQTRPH
In assay [12] the test system is Fibrinogen (Alexa647-labelled). The assay can be described thus: Alexa647-fibrinogen binding to printed small molecules – biochemical, small-molecule microarray, 635/667 nm fluorescence, artefact control for SMM control-protein annotation, profiling panel (AID 1131).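 Note: z-score merges 667 nm fluorescence with per-spot signal-to-noise over triplicate slides.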 The conditions noted are these: fibrinogen-A647 binding fluorescence, higher = more signal.
Assay [13] has as its target Follistatin (Homo sapiens) (UniProt P19883). Description: FST protein binding to printed compounds – biochemical, small-molecule microarray, 635/667 nm fluorescence, primary screen (AID 1132). The conditions noted are these: 635 nm fluorescence, higher = more signal.
The target in assay [14] is Fibroblast growth factor 2 (Homo sapiens) (UniProt P09038). Description: basic fibroblast growth factor binding to printed compounds – biochemical, small-molecule microarray, 635/667 nm fluorescence, primary screen (AID 1133). The conditions noted are these: FGF2, fluorescence 635/667, higher = more signal.
Chain of Fibroblast growth factor 2 (Homo sapiens) (P09038 whole entry, looked up): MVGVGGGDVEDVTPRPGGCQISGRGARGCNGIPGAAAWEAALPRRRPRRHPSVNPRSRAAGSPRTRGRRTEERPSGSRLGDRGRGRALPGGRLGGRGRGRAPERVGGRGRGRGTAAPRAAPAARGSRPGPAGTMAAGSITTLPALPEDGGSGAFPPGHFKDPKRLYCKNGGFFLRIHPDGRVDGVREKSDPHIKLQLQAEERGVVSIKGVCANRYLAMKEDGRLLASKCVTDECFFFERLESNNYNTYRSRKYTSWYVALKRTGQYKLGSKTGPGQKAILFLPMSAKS
A short description of assay [15]: JC-1 mitochondrial potential readout, lung cancer cells – cell-based, A549, JC-1 fluorescence, basal, 24 h, 100 nL, profiling panel (AID 1138).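 Note: A549 lung adenocarcinoma cells under basal conditions with no added stimulus; test concentration not given here.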 The conditions noted are these: higher = more signal.
The next assay has as its system Lefty1. Description: Lefty1 protein binding to printed compounds – biochemical, small-molecule microarray, 635/667 nm fluorescence, primary screen (AID 1139). The conditions noted are these: fluorescence 635/667, higher = more signal.
The test system of assay [16] is wheat germ agglutinin (Triticum aestivum), Alexa647-labelled. The assay can be described thus: Alexa647-WGA lectin binding to printed small molecules – biochemical, small-molecule microarray, 635/667 nm fluorescence, artefact control for SMM control-protein annotation, profiling panel (AID 1140).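 Note: score merges 667 nm feature emission with signal to noise over triplicate slides.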 The conditions noted are these: WGA-A647 binding, 635 nm fluorescence, higher = more signal.

The target in assay [17] is Luciferin 4-monooxygenase (Photinus pyralis) (UniProt P08659). The assay can be described thus: inhibition of purified Photinus pyralis luciferase – biochemical, luminescence, purified enzyme, 2006 set, primary screen (AID 1141).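 Note: cell-free assay with purified firefly luciferase at 100 ng per well in PBS; test concentration not given here.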 The conditions noted are these: purified firefly luciferase, SteadyGlo luminescence, 30 min; higher = more signal, called active from +8 up or from −8 down.
Chain of Luciferin 4-monooxygenase (Photinus pyralis) (P08659 whole entry, looked up): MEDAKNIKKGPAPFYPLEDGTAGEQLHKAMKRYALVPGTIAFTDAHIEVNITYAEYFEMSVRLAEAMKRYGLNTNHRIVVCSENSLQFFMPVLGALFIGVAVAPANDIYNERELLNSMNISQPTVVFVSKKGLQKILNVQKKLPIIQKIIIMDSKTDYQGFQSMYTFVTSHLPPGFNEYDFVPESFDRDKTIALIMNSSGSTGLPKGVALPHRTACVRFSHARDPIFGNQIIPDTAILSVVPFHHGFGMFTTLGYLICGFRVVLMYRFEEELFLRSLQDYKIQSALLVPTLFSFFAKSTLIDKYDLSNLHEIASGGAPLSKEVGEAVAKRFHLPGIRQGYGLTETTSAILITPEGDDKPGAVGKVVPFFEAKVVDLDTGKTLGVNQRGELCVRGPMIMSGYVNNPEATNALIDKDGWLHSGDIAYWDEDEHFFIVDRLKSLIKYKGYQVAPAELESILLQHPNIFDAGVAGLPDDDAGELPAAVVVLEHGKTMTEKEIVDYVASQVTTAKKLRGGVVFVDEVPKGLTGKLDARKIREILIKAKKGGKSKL

Chain of Follistatin (Homo sapiens) (P19883 whole entry, looked up): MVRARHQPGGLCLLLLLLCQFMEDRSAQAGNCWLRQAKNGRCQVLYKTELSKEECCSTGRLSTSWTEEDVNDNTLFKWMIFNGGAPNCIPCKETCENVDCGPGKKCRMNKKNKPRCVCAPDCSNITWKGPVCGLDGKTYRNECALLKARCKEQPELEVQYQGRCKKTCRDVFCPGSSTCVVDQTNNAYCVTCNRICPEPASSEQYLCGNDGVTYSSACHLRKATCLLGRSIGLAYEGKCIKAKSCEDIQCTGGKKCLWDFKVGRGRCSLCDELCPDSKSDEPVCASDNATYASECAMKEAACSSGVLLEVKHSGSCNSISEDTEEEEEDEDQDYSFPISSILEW

Consider `CCCCOC(OCCCC)C(O)CSc1ccc2ccccc2c1` (stereo not given), for which the composite z-score with Albumin (Bos taurus) is -0.196; in [2], 0.0669; in [3], -0.0682; in assay [4], 0.028; in assay [5], 0.125; in assay [6], -0.0593. In addition, the composite z-score in the assay on Sam68 (KHDRBS1) was 1.02; in assay [7], 0.537; in assay [8] it was 0.196; in assay [9], 0.147; in assay [10], 0.776; in [11], 0.0661. Also, the composite z-score came out at 0.329 in assay [12]; 0.586 in assay [13]; 0.296 in [14]; 0.489 with Lefty1; 0.264 in assay [16]. In assay [1], the composite Z-score was -0.444 (inactive). Also, the z-score in assay [15] is 0.428; in assay [17], -0.842 (inactive).
For `C#CCCCON=C1C[C@@H](O)[C@@H](O)[C@@H]2[C@@H]3C(=O)N(C[C@@H]4CCCO4)C(=O)[C@@H]3CC[C@H]12`, the composite z-score with Albumin (Bos taurus) was 0.541; in assay [2], -0.0662; in assay [3] it was -0.115; in [4], 0.239; in assay [5], 0.335; in assay [6], 0.142. Also, the composite z-score was found to be 0.63 with Sam68 (KHDRBS1); 0.249 in assay [7]; 0.732 in [8]; 0.185 in assay [9]; 0.508 in assay [10]; 0.235 in assay [11]. The composite z-score in assay [12] was found to be 0.509; in [13], 0.669; in assay [14] it was 0.103; with Lefty1, 0.388; in [16] it was 0.0691. Besides, the composite Z-score in assay [1] is 1.11 (inactive). Also, the z-score in [15] is -0.544; in assay [17], 0.451 (inactive).
Turning to `COC(=O)CC=C1c2ccccc2[C@H](OC)[C@H]1C`, the composite z-score with Albumin (Bos taurus) was -0.8; in [2], 0.0026; in assay [3] it was -0.0614; in assay [4], -0.36; in assay [5] it was -0.316; in assay [6], -0.441. Moreover, the composite z-score in the assay with Sam68 (KHDRBS1) was -0.742; in assay [7] it was 0.523; in [8] it was -0.334; in assay [9] it was -0.706; in assay [10] it was -0.352; in assay [11], -0.102. The composite z-score in assay [12] was -0.479; in assay [13] it was -0.0211; in [14], 0.621; in the assay with Lefty1, 0.338; in assay [16] it was -0.488. The composite Z-score in assay [1] was 0.272 (inactive). Also, the z-score in assay [15] is -0.612; in [17], 0.469 (inactive).
On to `CCN1C(=O)[C@H]2[C@H]3[C@H](O)[C@H](O)CC(=NOCC(C)C)[C@H]3CC[C@H]2C1=O`, for which the composite z-score with Albumin (Bos taurus) was -0.369; in assay [2] it was 0.108; in assay [3], -0.204; in assay [4], -0.15; in assay [5], -0.302; in assay [6], 0.0041. The composite z-score was 0.0597 in the assay on Sam68 (KHDRBS1); 0.843 in [7]; -0.238 in assay [8]; 0.341 in assay [9]; 0.551 in [10]; -0.0956 in assay [11]. Moreover, the composite z-score in assay [12] is -0.326; in assay [13] it was 0.818; in assay [14] it was 0.4; in the assay on Lefty1, 0.717; in assay [16], -0.312. The composite Z-score in assay [1] was -0.14 (inactive). For the same molecule, the z-score was -0.087 in assay [15] and 0.404 (inactive) in [17].
Turning to `COC(=O)[C@H](C)NC(=O)CC=C[C@@H](C)[C@@H]1C=C[C@H](O)[C@@H](CO)O1`, the composite z-score with Albumin (Bos taurus) was -0.453; in [2], -0.0932; in [3], -0.237; in assay [4], -0.114; in assay [5], -0.346; in assay [6] it was -0.0681. For the same molecule, the composite z-score in the assay on Sam68 (KHDRBS1) was 0.457; in assay [7] it was 1.33; in assay [8], -0.174; in assay [9], 0.0816; in [10], 0.228; in assay [11] it was -0.118. Moreover, the composite z-score in [12] is -0.0588; in assay [13], 1.14; in [14] it was 1; in the assay on Lefty1 it was 1.39; in assay [16], -0.28. For the same molecule, the composite Z-score in assay [1] is -0.0756 (inactive). Moreover, the z-score was -0.142 in [15] and 0.374 (inactive) in [17].
